Sensor-assay potency score (higher = more potent) data for 39 sequences are collected here from the OligoGym collection.
Also: reference of the scale not given here.

The target of the first assay is SPOCK1. Nature of the assay: pooled miR-30 sensor sort-seq; sequence = guide strand. The settings on record: shRNA.
As for TTCCGCAACTCCTTGTCTGTGC, the sensor-assay potency score (higher = more potent) was 0.679. Take TTGCACTTGACCAAATTCGAAG: the sensor-assay potency score (higher = more potent) was -1.14. Same read-out and setting: for ATATTCTAGGTCATCCAGCAGG the value was -0.735.

The next assay concerns the target SPOPL. The description is as above. Particulars: shRNA.
As to TTAACCTGTGTGTAACACCAGC, the sensor-assay potency score (higher = more potent) is -0.559. The sequence TGTAACACCAGCTTTCTGCTAT showed a sensor-assay potency score (higher = more potent) of 0.257. Turning to TACTACTTTAACCTGTGTGTAA, the sensor-assay potency score (higher = more potent) is -0.323. TTCTTCGCACATGACCTTCAGC: the sensor-assay potency score (higher = more potent) was -0.607. Turning to TTTTGCTCGAACTTCACTTTTG, the sensor-assay potency score (higher = more potent) was -1.29. For AAATTTTACTACTTTAACCTGT, the sensor-assay potency score (higher = more potent) turned out to be 0.191.

Take TGTCGAAGTACACTGCACCTAT: the sensor-assay potency score (higher = more potent) was -0.0442. Same read-out and setting: for TCGCACATGACCTTCAGCCGTT the value was -0.42; for TTGAACTTTTTAACACTTCACC, -1.27. Same read-out and setting: for TAAAAACTGGAGATCGAGCTGC the value was 0.265.

Consider TATTTGTATTAGTATGTCCTGA, for which the sensor-assay potency score (higher = more potent) is -0.376. Turning to TTTACTACTTTAACCTGTGTGT, the sensor-assay potency score (higher = more potent) was -0.00218.

The target of a further assay is SPRR2B. The assay is described as above. Particulars: shRNA.
In the case of TTGCACAGGTGGTAGAAGCTCA, the sensor-assay potency score (higher = more potent) was -0.478.

With TTAGAAAGGAAACCTTTTGCTA, the sensor-assay potency score (higher = more potent) is -0.743. Consider TTGCTATCAGGGAACATCATGG, for which the sensor-assay potency score (higher = more potent) was -0.524. Consider TATGAATCCATGATAAGCTTTG, for which the sensor-assay potency score (higher = more potent) was -0.839. Consider ATACTTTGGCTGGCAGGGTGGG, for which the sensor-assay potency score (higher = more potent) was -1.37. Consider TTTGCTATCAGGGAACATCATG, for which the sensor-assay potency score (higher = more potent) is -1.04. Turning to TCTTTCTGCTGAAGCTCTGGGA, the sensor-assay potency score (higher = more potent) was -0.772. Take TGAAGCTCTGGGAACTGACAAA: the sensor-assay potency score (higher = more potent) is -1.43.

Take TCTGGGAACTGACAAAGCCAAG: the sensor-assay potency score (higher = more potent) was -1.68. TTCCCAGGCACACAGCTGCAGC: the sensor-assay potency score (higher = more potent) was -1.61. For the sequence TAAGGGGAAAGAAGCTCCCTAT, the sensor-assay potency score (higher = more potent) was -0.405. As for TCCATGATAAGCTTTGATGAGA, the sensor-assay potency score (higher = more potent) is -1.51.

A further assay addresses SPSB2. Described as above. The settings on record: shRNA.
Consider TTGCTCTGATGGTACAGCTTCC, for which the sensor-assay potency score (higher = more potent) is -0.719. For the sequence TCTCTCTGGCACCTCCAGCTGC, the sensor-assay potency score (higher = more potent) is -1.35. For TTGTGGCGCACACACAGGCGGC, the sensor-assay potency score (higher = more potent) is -1.68. Consider TTGACCTCGATGTTCTCTGAAC, for which the sensor-assay potency score (higher = more potent) was -1.03. As to TAGTGGTCAGTCTGCAGCGGGG, the sensor-assay potency score (higher = more potent) is -1.67. Turning to TAGCAGACTGTCATAGCCTTGA, the sensor-assay potency score (higher = more potent) was -0.29. The same measure, in the same setting: the result for TTGATTTCCGCAGAGCTTGGGT reads -0.0773; that for TTTGGGGTTCCAACCGTGGCGC, -1.17; that for ATGTTCTCTGAACAGTCTTTGG, -1.78.

Turning to TTGAATAGCCCCTCTTACCCCG, the sensor-assay potency score (higher = more potent) was -0.468. For TAGCGTAGCCCAGAGTTCCCTC, the sensor-assay potency score (higher = more potent) was -0.633.

For the sequence TTCTCTGAACAGTCTTTGGGGT, the sensor-assay potency score (higher = more potent) is -0.466.
